High-throughput results from PubChem.
This is a sample that favours compounds with a hit; in the whole collection about 2.9% have one here.
pPAFAH inh: pPAFAH enzyme inhibitors, primary screen, biochemical, fluorescence polarization, human; Platelet-activating factor acetylhydrolase (Homo sapiens), Q13093; recombinant pPAFAH, FP-rhodamine probe fluorescence polarization; inhibition, % at 3.39 µM; 1.5% of 330,000 active; AID 463082, 2010;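 active means inhibition above the mean inhibition across the screen plus 3 SD, cut at about 25% in these data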;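 further: inhibitors block binding of the rhodamine activity-based probe so polarization drops; 0% = enzyme with DMSO and 100% = wells lacking pPAFAH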
Target sequence (Q13093 whole entry, looked up): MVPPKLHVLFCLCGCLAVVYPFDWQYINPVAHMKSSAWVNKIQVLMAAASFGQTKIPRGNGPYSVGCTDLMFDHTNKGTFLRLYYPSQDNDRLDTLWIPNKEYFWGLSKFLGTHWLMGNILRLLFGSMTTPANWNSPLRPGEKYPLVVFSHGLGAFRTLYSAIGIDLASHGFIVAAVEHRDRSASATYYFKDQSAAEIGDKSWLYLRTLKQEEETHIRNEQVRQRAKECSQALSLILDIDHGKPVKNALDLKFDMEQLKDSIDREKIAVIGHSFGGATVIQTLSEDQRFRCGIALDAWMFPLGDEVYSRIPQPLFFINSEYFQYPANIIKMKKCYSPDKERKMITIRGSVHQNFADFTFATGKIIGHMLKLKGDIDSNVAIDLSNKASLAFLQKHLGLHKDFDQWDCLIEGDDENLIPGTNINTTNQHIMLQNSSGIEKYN
PAFAH2 inh: PAFAH2 enzyme inhibitors, primary screen, biochemical, fluorescence polarization, human; recombinant PAFAH2, FP-rhodamine activity probe; inhibition, % at 3.39 µM; 0.99% of 340,000 active; Platelet-activating factor acetylhydrolase 2, cytoplasmic (Homo sapiens), Q99487;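 active means inhibition above the mean over all tested compounds plus 3 SD, cut at about 30% in these data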;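 further: inhibitors block probe labeling of enzyme so polarization drops; 0% = enzyme with DMSO and 100% = wells lacking PAFAH2 protein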
PAFAH1B3 FP inh: PAFAH1B3 enzyme inhibitors, primary screen, biochemical, fluorescence polarization, human; Platelet-activating factor acetylhydrolase IB subunit alpha1 (Homo sapiens), Q15102; inhibition, % at 3.39 µM; recombinant PAFAH1B3, FP-rhodamine probe; 0.28% of 340,000 active;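 active means inhibition above the screen-wide average of all tested compounds plus 3 SD, cut at about 25% in these data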;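 further: 0% = enzyme with DMSO only and 100% = wells lacking PAFAH1B3 protein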
PME-1 primary: PME-1 inhibitors via competitive probe labeling, primary screen, biochemical, fluorescence polarization, FP-Rh probe, HTS. Protein phosphatase methylesterase 1 (Homo sapiens), Q9Y570. inhibition, % at 5.9 µM. 0.53% of 320,000 active. recombinant PME-1;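 active means inhibition above the campaign mean of all compounds plus 3 SD, cut at about 26% in these data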;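 further: competitive labeling of PME-1 active site by serine hydrolase directed probe; 0% = PME-1 with DMSO and 100% = wells lacking PME-1 enzyme; inhibitors block probe labeling so polarization falls and inhibition rises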
Fam108B inh: mouse Fam108B serine hydrolase inhibitors, primary screen, counter-screen for RBBP9 inhibitor project, biochemical, fluorescence polarization; inhibition, % at 9.51 µM; 0.33% of 300,000 active; recombinant Fam108B, FP-Rh probe fluorescence polarization;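 active means inhibition above the screen mean inhibition plus 3 SD, computed separately per campaign, cut at about 18% in these data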;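 further: inhibitors lower polarization as less probe binds the enzyme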
PAFAH1B2 inh: PAFAH1B2 enzyme inhibitors, primary screen, biochemical, fluorescence polarization, human; recombinant PAFAH1B2, FP-rhodamine activity probe; AID 492953, 2010; 1.2% of 340,000 active; inhibition, % at 3.39 µM; Platelet-activating factor acetylhydrolase IB subunit alpha2 (Homo sapiens), P68402;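 active means inhibition above the mean of all tested compounds plus 3 SD, cut at about 24% in these data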;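 further: 0% = enzyme with DMSO and 100% = wells lacking PAFAH1B2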
Target sequence (P68402 whole entry, looked up): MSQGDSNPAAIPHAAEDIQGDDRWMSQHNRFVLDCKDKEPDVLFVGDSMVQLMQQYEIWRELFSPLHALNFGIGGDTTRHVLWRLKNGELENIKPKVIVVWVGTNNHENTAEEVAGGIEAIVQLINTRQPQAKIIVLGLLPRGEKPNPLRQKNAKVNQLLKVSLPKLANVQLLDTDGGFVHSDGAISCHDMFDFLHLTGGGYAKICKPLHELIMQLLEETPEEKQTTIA
pPAFAH FP conf: pPAFAH (PLA2G7) enzyme inhibitors, confirmation, biochemical, fluorescence polarization, human; shares compounds with pPAFAH inh; recombinant pPAFAH, FP-Rh probe fluorescence polarization; inhibition, % at 3.39 µM; 72% of 2,300 active; AID 463230, 2010;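 active means mean inhibition of the triplicate above the hit cutoff set for the earlier primary screen, cut at about 25% in these data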;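 further: 0% = enzyme with DMSO and 100% = wells lacking pPAFAH enzyme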
* = called active by the depositor; . = no result given.

SMILES | pPAFAH inh | PAFAH2 inh | PAFAH1B3 FP inh | PME-1 primary | Fam108B inh | PAFAH1B2 inh | pPAFAH FP conf
Cc1ccc(-n2nc(C(=O)O)cc2-c2ccccc2)cc1 | 6 | 5 | 6 | -4 | 3 | 19 | .
Cc1ccc(NC(=O)CC(=O)Nc2ccc(C)c(C)c2)cc1C | 2 | -8 | 5 | -11 | -9 | 2 | .
Cn1nnnc1Sc1ncnc2scc(-c3ccc(Br)cc3)c12 | 11 | -8 | -4 | . | . | 0 | .
Cc1ccc(C(=O)NCCC2=CCCCC2)cc1S(=O)(=O)N1CCCCC1 | -3 | 5 | 4 | 3 | -3 | 6 | .
CCOC(=O)Cn1c(=O)oc2cc(S(=O)(=O)Nc3ccc(N(CC)CC)cc3C)ccc21 | 55* | 2 | -2 | 0 | 4 | 5 | 53*
CC(C)NC(=O)COC(=O)c1cc(Br)ccc1Cl | -2 | -4 | 6 | 0 | 7 | 1 | .
O=C1NN(c2ccc(F)c(Cl)c2)C(=O)/C1=C\c1cccc(OC(=O)c2cccs2)c1 | 40* | 34* | 12 | 1 | 17 | 42* | 41*
Cc1ccc(C(=O)N2CCCC(CCC(=O)N3CCN(c4ccccn4)CC3)C2)cc1C (stereo not given) | 35* | 3 | 5 | 1 | -3 | -2 | 22
CN1CCN(S(=O)(=O)c2cccc(C(=O)Nc3sccc3C(N)=O)c2)CC1 | 12 | 3 | 15 | 0 | . | 9 | .
Nc1nnc(SCC(=O)c2ccccc2)s1 | -1 | 0 | 0 | -4 | -5 | 2 | .
O=C(CCO)c1ccc(O)cc1 | 37* | 14 | 11 | 5 | -1 | 7 | 17
N=C1/C(=C\c2ccc(-c3cccc(Cl)c3)o2)C(=O)N=C2SC=C(c3ccccc3)N12 | 43* | -15 | 2 | 17 | 9 | 3 | 40*
CC(C)C(C)NC(=O)COC(=O)C1CCN(S(=O)(=O)c2ccc3c(c2)OCCO3)CC1 (stereo not given) | 38* | 9 | 0 | 3 | 4 | 4 | 11
O=C(CN1CCN(S(=O)(=O)c2ccccc2F)CC1)Nc1ccccc1C(=O)c1ccccc1 | 6 | 1 | 11 | -2 | -4 | 4 | .
Clc1ccc(-c2nnc(N3CCCC3)nn2)cc1 | 50* | -2 | 2 | 7 | 1 | -1 | 7
Cc1ccc(C(=O)NN2C(=O)C3C4C=CC([C@@H]3C2=O)C42CC2)cc1 (stereo not given in full) | 1 | 0 | 8 | 1 | 0 | 5 | .
CN(C)/C=C/C(=O)/C=C/c1ccc(Cl)cc1Cl | 38* | 9 | 4 | 3 | -2 | 5 | 4
Cc1ccc(C)c(NC(=O)C2CCCN(S(=O)(=O)c3cccnc3)C2)c1 (stereo not given) | 2 | 5 | 10 | 11 | 2 | -3 | .
COc1ccc(/C=N/N=C2\SCC(=O)N2c2c(C)n(C)n(-c3ccccc3)c2=O)cc1OC | 6 | -1 | 0 | -2 | 2 | -2 | .
COc1ccc(NS(=O)(=O)c2cccc(C(=O)NN=Cc3cc(Br)c(O)c(Br)c3)c2)cc1 | 61* | 28 | 8 | . | . | 10 | 69*
N#CC1(c2ccccc2)CCC(NCCc2ccccc2)CC1 (stereo not given) | -5 | 4 | 4 | -4 | -1 | 7 | .
Cc1cc2nc3n(c2cc1C)CC1CC(C(=O)NCC2CC2)N(C)C31 (stereo not given) | 2 | -5 | -5 | 5 | -1 | 5 | .
C=CCN=c1scc(-c2ccco2)n1/N=C/c1ccc(O)c(O)c1O | 49* | 7 | 6 | 29* | -6 | -1 | 68*
O=C(O)COc1ccccc1/C=N/NC(=O)c1cc2ccccc2cc1O | 43* | 1 | 3 | 7 | 6 | 5 | 2
O=C(/C=C/c1ccc(F)cc1)c1cc(Br)ccc1O | 3 | -4 | 5 | -4 | -6 | 5 | .
SMILES | pPAFAH inh | PAFAH2 inh | PAFAH1B3 FP inh | PME-1 primary | Fam108B inh | PAFAH1B2 inh | pPAFAH FP conf
C=CC[n+]1c(/C=C/c2ccc(OC(C)=O)c(OC)c2)ccc2ccccc21 | -4 | -13 | 1 | -10 | -7 | 2 | .
COc1ccc(N(Cc2cc3cccc(C)c3[nH]c2=O)S(=O)(=O)c2ccc(OC)cc2)cc1 | 66* | 5 | 8 | 1 | -3 | 5 | 2
C=CC(C)(C)c1c(O)c(CC=C(C)C)c(O)c2c(=O)c3ccc(O)c(O)c3oc12 | 45* | -27 | 16 | 14 | -12 | 3 | 49*
CCOC(=O)N1CCN(C(=O)CCN2C(=O)COc3ccc(C)cc32)CC1 | 78* | -1 | -2 | 3 | 1 | 0 | -5
O=C(Nc1cccc(C(F)(F)F)c1)C1C2CC3OC(=O)C1C3C2 (stereo not given) | 4 | -18 | 5 | -1 | -4 | 4 | .
CCNc1ccc(C(=O)OCC(=O)NCc2ccc(C)cc2)cc1[N+](=O)[O-] | -2 | 1 | 1 | 2 | -10 | 1 | .
Cc1cccc(C)c1-n1cccc1/C=C1\SC(=S)N(c2cccc(C(=O)O)c2)C1=O | 50* | -12 | -5 | -10 | -11 | 0 | 51*
C=C(C)Cn1c(-c2ccc(OC)cc2)nc2ccccc21 | 78* | 6 | 9 | 3 | 4 | 2 | 12
Cc1cccc(NC2=C(NCCO)C(=O)c3ccccc3C2=O)c1 | 1 | 4 | 10 | 19 | 6 | 4 | .
NC1=NC(=Nc2cccc(S(N)(=O)=O)c2)c2ccccc21 | 3 | -1 | 10 | 1 | 0 | 3 | .
CC(C)N=c1scc(-c2ccco2)n1/N=C/c1ccc(O)c(O)c1 | 64* | 4 | 6 | -7 | 2 | 1 | 69*
CCCCCC(=O)Nc1nc(C)c(-c2csc(Nc3cc(OC)ccc3OC)n2)s1 | 40* | 8 | 15 | 26 | 13 | 9 | 29*
CCNC1=C(Cl)C(=O)c2ccccc2C1=O | 4 | -1 | 17 | 10 | 3 | 4 | .
CC1(C)C(=O)OC(c2cccn2-c2ccc([N+](=O)[O-])cc2)C(C)(C)C1=O (stereo not given) | 2 | 0 | 9 | 4 | -6 | 10 | .
CC(c1cccnc1)N(C(=O)Nc1ccccc1)C1CCCCC1 (stereo not given) | 4 | -3 | -5 | -4 | 1 | -4 | .
O=C1c2ccccc2C(=O)c2c1cccc2N1CCCC1 | 20 | 8 | 9 | 22 | 13 | 5 | .
O=C(N/N=C/c1cc([N+](=O)[O-])ccc1O)c1cccc2cc[nH]c12 | 61* | 24 | -9 | -5 | 8 | -3 | 52*
COC(=O)c1ccc(NC(=O)CNC(=O)c2sc3ccccc3c2Cl)cc1 | -7 | -28 | -30 | -38 | . | -19 | .
CCNc1ccc(Br)cc(C(=O)/C=C/c2ccc(Cl)cc2)c1=O | 53* | 28 | 11 | 10 | 11 | 7 | 27*
